Eight molecules from PubChem BioAssay (NCI) can be followed below.

Test systems include RPMI-8226 leukemia; OVCAR-8 ovarian; OVCAR-5 ovarian; OVCAR-4 ovarian; SK-OV-3 ovarian; IGROV1 ovarian; OVCAR-3 ovarian; HS 578T breast; NCI/ADR-RES ovarian; T-47D breast; BT-549 breast; MDA-MB-435 melanoma; SW-620 colon; MCF7 breast; HCT-116 colon; HCC-2998 colon; KM12 colon.
Common to all, as to assay: NCI-60 one-dose screen, 48 h (100 = growth as untreated, 0 = no growth, -100 = all killed)
Holding throughout (settings): 10 µM unless noted

Structures are written as SMILES. This is part of a sample that, as a whole, favours compounds with a hit. Of some 83,000 tested, about 20% had one in any assay.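 Single-concentration screen, 48 h exposure, 96-well plates. Endpoint: percent growth. Below 10 = active.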 A number with no mark means an inactive call. Calls of active or inactive are those of the source.

For the molecule `COc1ccc(/C=C/C(=O)c2ccc(NC(=O)CSc3nnc(-c4ccc(OC)c(OC)c4)n3-c3ccccc3)cc2)cc1`, the growth is -25% (active) with RPMI-8226 leukemia; 11.4% in the assay on OVCAR-8 ovarian; 112% with OVCAR-5 ovarian; 91.3% in the assay with OVCAR-4 ovarian; 85.1% with SK-OV-3 ovarian; -36.7% (active) in the assay with IGROV1 ovarian. Moreover, the growth with OVCAR-3 ovarian was 59.8%; with HS 578T breast, 86.6%; in the assay with NCI/ADR-RES ovarian, 57.4%; in the assay on T-47D breast, 36.2%; in the assay with BT-549 breast, 55.2%; with MDA-MB-435 melanoma, 45.3%. Besides, the growth in the assay on SW-620 colon is 10.2%; with MCF7 breast, -8.34% (active); in the assay on HCT-116 colon it was -85.8% (active); with HCC-2998 colon, 94.9%; with KM12 colon, 61.3%.
As for `COc1ccc(C(=O)c2cc(OC)c(C)c(OC)c2)cc1OC(=O)CCl`, the growth with RPMI-8226 leukemia was 28.3%; in the assay on OVCAR-8 ovarian, 25.4%; with OVCAR-5 ovarian, 74.8%; in the assay on OVCAR-4 ovarian, 60.1%; in the assay with SK-OV-3 ovarian, 19.4%; with IGROV1 ovarian it was 30.7%. For the same molecule, the growth with OVCAR-3 ovarian was -8.39% (active); with HS 578T breast it was 40.5%; in the assay on NCI/ADR-RES ovarian, 10.5%; in the assay with T-47D breast, 43.8%; in the assay with BT-549 breast, 15.6%; in the assay on MDA-MB-435 melanoma, -17.2% (active). Further, the growth is 24.1% with SW-620 colon; 13.4% with MCF7 breast; 10.2% with HCT-116 colon; 24.9% in the assay on HCC-2998 colon; 19.1% with KM12 colon.
Consider `C#Cc1ccccc1NC(=O)c1sc2nc3c(cc2c1N)CCCCC3`, for which the growth in the assay with RPMI-8226 leukemia is 97.4%; in the assay with OVCAR-8 ovarian, 100%; with OVCAR-5 ovarian, 105%; with OVCAR-4 ovarian it was 103%; with SK-OV-3 ovarian, 100%; in the assay on IGROV1 ovarian it was 103%. Further, the growth in the assay with OVCAR-3 ovarian is 105%; in the assay on HS 578T breast it was 99.6%; with NCI/ADR-RES ovarian it was 105%; with T-47D breast, 95%; with BT-549 breast, 96.4%; in the assay on MDA-MB-435 melanoma, 95.1%. For the same molecule, the growth was 102% in the assay on SW-620 colon; 81.5% in the assay on MCF7 breast; 109% with HCT-116 colon; 105% in the assay on HCC-2998 colon; 102% in the assay on KM12 colon.
As for `COc1cc2nc3c(=O)n(CCN(C)C)cnn3c(=O)c2cc1OC`, the growth was 121% with RPMI-8226 leukemia; 111% with OVCAR-8 ovarian; 99% with OVCAR-5 ovarian; 101% in the assay with OVCAR-4 ovarian; 104% in the assay on SK-OV-3 ovarian; 100% with IGROV1 ovarian. Moreover, the growth in the assay with OVCAR-3 ovarian was 103%; with HS 578T breast it was 92.8%; with NCI/ADR-RES ovarian, 98.3%; with T-47D breast it was 112%; in the assay on BT-549 breast it was 98.6%; in the assay with MDA-MB-435 melanoma, 97.3%. Further, the growth in the assay with SW-620 colon was 97%; in the assay on MCF7 breast it was 95.9%; with HCT-116 colon, 101%; in the assay with HCC-2998 colon it was 99.3%; in the assay on KM12 colon it was 95.1%.
Turning to `COc1cc(C2=NNC(c3ccc(N(C)C)cc3)C2)cc(OC)c1OC` (stereo unspecified), the growth with RPMI-8226 leukemia was 16%; in the assay with OVCAR-8 ovarian it was 24.7%; in the assay on OVCAR-5 ovarian it was 30.4%; in the assay on OVCAR-4 ovarian, 52.2%; in the assay with SK-OV-3 ovarian it was 19.5%; with IGROV1 ovarian it was 35.4%. In addition, the growth with OVCAR-3 ovarian was 5.84% (active); in the assay on HS 578T breast, -21.7% (active); in the assay with NCI/ADR-RES ovarian, -20.7% (active); in the assay with T-47D breast it was 45.8%; with BT-549 breast, 35.1%; in the assay with MDA-MB-435 melanoma, 19%. Besides, the growth in the assay on SW-620 colon was 20%; with MCF7 breast it was 20.2%; in the assay with HCT-116 colon it was 9.9% (active); in the assay on HCC-2998 colon it was 7.82% (active); in the assay on KM12 colon it was 14.4%.
With `CN(C)CCCn1c2c(c3cc(-c4ccco4)ccc3c1=O)C(=O)c1ccccc1-2`, the growth is 46.3% in the assay with RPMI-8226 leukemia; 48% with OVCAR-8 ovarian; 104% with OVCAR-5 ovarian; 53% in the assay with OVCAR-4 ovarian; 93.1% in the assay on SK-OV-3 ovarian; 52.2% in the assay with IGROV1 ovarian. In addition, the growth in the assay on OVCAR-3 ovarian is 72%; with HS 578T breast, 79.9%; in the assay on NCI/ADR-RES ovarian, 53.6%; with T-47D breast, 49.2%; in the assay with BT-549 breast it was 83.9%; in the assay with MDA-MB-435 melanoma, 66.6%. In addition, the growth in the assay on SW-620 colon was 30.2%; with MCF7 breast, -21.6% (active); in the assay with HCT-116 colon, 26.6%; in the assay on HCC-2998 colon it was 71.7%; in the assay on KM12 colon it was 44.4%.
On to `N#C/C(=C/c1ccc(O)c([N+](=O)[O-])c1)c1nc(-c2ccc([N+](=O)[O-])cc2)cs1`, for which the growth in the assay on RPMI-8226 leukemia is 9.81% (active); in the assay with OVCAR-8 ovarian, 48.4%; with OVCAR-5 ovarian, 108%; in the assay on OVCAR-4 ovarian, 34.1%; with SK-OV-3 ovarian, 38.9%; in the assay on IGROV1 ovarian, 55.9%. Besides, the growth with OVCAR-3 ovarian is 23.5%; in the assay with HS 578T breast it was 44.2%; with NCI/ADR-RES ovarian it was 33.4%; in the assay on T-47D breast, 11.2%; with BT-549 breast, 36.3%; in the assay on MDA-MB-435 melanoma, 40.2%. The growth was 54.2% in the assay with SW-620 colon; 25.8% with MCF7 breast; 33.8% with HCT-116 colon; 30.4% in the assay on HCC-2998 colon; 36% in the assay with KM12 colon.
Turning to `CCCCc1nc(Cl)c(C2CC(c3ccc(Cl)cc3)=NN2c2cc(Cl)cc(Cl)c2)[nH]1` (stereo unspecified), the growth is 90.9% in the assay on RPMI-8226 leukemia; 68.5% with OVCAR-8 ovarian; 94.2% in the assay on OVCAR-5 ovarian; 63.5% in the assay with OVCAR-4 ovarian; 92.4% in the assay on SK-OV-3 ovarian; 71.1% in the assay with IGROV1 ovarian. Further, the growth is 65.9% in the assay on OVCAR-3 ovarian; 59.6% with HS 578T breast; 78.8% with NCI/ADR-RES ovarian; 75% in the assay on T-47D breast; 72% with BT-549 breast; 83.2% in the assay on MDA-MB-435 melanoma. Moreover, the growth is 16.8% in the assay on SW-620 colon; 85.1% in the assay with MCF7 breast; 63.9% in the assay on HCT-116 colon; 102% in the assay with HCC-2998 colon; 89% with KM12 colon.
